Data reported in PubChem BioAssay.
Entries with a potency or affinity are not part of this list. The source made the active and inactive calls.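 How the source made its calls: active means primary screen activator hit with a dose response curve and TRPC4 channel activation at any tested dose; inactive means no activation, no dose response, or not a primary hit.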

Each molecule was assayed against Short transient receptor potential channel 4 (Mus musculus) (UniProt Q9QUQ5) (assay: mouse TRPC4 channel activators, dose response, cell-based, HEK293 TRPC4/mu-opioid, Fluo-4 calcium (AID 434937)). Settings: HEK293 TRPC4 cells, Fluo-4 calcium fluorescence ratio; series mostly up to 20 µM; activation ratio: at the top concentration.
Short transient receptor potential channel 4 (Mus musculus), sequence (Q9QUQ5 whole entry, looked up): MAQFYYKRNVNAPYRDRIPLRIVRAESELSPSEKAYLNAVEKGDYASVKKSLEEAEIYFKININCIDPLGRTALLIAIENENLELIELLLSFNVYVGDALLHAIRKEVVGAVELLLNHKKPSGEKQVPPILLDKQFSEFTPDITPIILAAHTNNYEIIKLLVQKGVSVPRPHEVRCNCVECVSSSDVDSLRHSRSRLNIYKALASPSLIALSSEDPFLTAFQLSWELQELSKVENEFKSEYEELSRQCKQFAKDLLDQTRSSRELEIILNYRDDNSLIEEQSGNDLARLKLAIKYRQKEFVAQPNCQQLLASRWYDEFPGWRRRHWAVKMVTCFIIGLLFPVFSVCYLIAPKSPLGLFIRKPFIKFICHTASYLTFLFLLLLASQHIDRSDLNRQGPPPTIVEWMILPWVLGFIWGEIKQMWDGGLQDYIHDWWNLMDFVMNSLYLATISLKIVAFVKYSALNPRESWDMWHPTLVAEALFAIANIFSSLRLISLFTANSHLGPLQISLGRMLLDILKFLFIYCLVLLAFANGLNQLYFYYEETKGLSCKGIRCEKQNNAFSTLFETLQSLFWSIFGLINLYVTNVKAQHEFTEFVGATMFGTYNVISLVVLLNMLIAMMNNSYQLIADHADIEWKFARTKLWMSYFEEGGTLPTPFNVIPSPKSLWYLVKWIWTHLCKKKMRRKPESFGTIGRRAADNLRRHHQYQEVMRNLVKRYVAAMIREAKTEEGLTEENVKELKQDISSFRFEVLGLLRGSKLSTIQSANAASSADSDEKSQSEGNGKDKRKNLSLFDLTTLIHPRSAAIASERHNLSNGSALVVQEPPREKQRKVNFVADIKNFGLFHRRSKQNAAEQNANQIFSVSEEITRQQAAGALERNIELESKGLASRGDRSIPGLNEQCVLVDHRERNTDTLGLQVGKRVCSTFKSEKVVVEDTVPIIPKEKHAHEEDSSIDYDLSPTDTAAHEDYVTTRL

Activation ratio, inactive:
Cc1cc(/C=C2/C(=N)N3C(=NC2=O)SN=C3S(C)(=O)=O)c(C)n1-c1ccccc1F 2.92, Cc1ccc(O)c(CNc2nc3ccccc3[nH]2)c1 6.63, CC(Oc1ccc(Cl)cc1Cl)c1nc(-c2ccccn2)no1 (centres undefined) 3.19, Fc1ccccc1COc1ccccc1CNCc1ccncc1 4.75, CC12CC3(C)CC(C)(C1)CC(NC(=O)N1CCCC1)(C2)C3 2.16, Clc1cccc(COn2c(-c3ccc(Cl)cc3Cl)nc3ncccc32)c1 17.7, CC1CCN(CCCOc2ccc(OCc3ccccc3)cc2)CC1 9.17, CCN(CC)C(=O)C1CCCN(Cc2cccc(Oc3ccccc3)c2)C1 (centres undefined) -0.97, O=C(O)c1ccc(NC(=S)NC(=O)c2ccc(-c3ccccc3)cc2)cc1 -0.42, Cc1ccc(C)c2[nH]c(=O)c(CN(Cc3nnnn3C3CCCCC3)CC3CCCO3)cc12 (centres undefined) -2.42, CC(C)CN(CC(C)C)c1nc(N)c(C#N)c(CC#N)c1C#N -1.46, CC(C)Oc1cccc(C(=O)C2CCCN(Cc3cnn(C(C)C)c3)C2)c1 (centres undefined) 12.6, Cc1ccc(O)c(Sc2cc(C)ccc2O)c1 52.6, Cc1cccc(Cn2c(C(C)(C)C)cc3cccnc32)c1 1.09, Cc1cc(N2CCC(C)CC2)nc2cccc(O)c12 0.6, CSCCNCc1cn(-c2ccc(F)cc2F)nc1-c1ccccc1C 59.1, CC(/C=C1\SC(=S)N(C(C(=O)O)C(C)C)C1=O)=C\c1ccccc1 (centres undefined) 43.8, CCN(CC)CCn1c2ccccc2c2cnc(N)c(C#N)c21 2.02, CCOC(=O)C1CCN(CC(O)COc2ccc(C(C)(C)C)cc2)CC1 (centres undefined) 2.73, CCOC(=O)c1oc2ccccc2c1CN1CCCCC1 2.32, CC(C)Cc1cc(CN2CCCC(CO)(Cc3cccc(Cl)c3)C2)[nH]n1 (centres undefined) 3.2, CCCCOc1ccc(CSCCN=C(N)N)cc1 1.28, N#Cc1c(NC(=O)C2CC(Cl)=CCC2C(=O)O)sc2c1CCCCC2 (centres undefined) 3.86, Cc1ccccc1C(=O)NC1CC2CCC(C1)N2Cc1ccccc1 (centres undefined) 2.2, COc1ccc(/C=C2\SC(=S)N(C(Cc3ccccc3)C(=O)O)C2=O)cc1 (centres undefined) 13.6, Cc1cc(NCc2ccccc2)nc(N2CCOCC2)n1 0.96, CCCc1nc(SC2CCCC2)c2c(=O)n(C)c(=O)n(C)c2n1 7.17, Fc1ccccc1Sc1ccccc1CNC1=NCCN1 0.08, CCc1nc2ccccc2n1Cc1ccccc1OC -1.7, CSc1nc(N2CCOCC2)c2c3c(sc2n1)CCCC3 1.63, COc1cccc(CNC(=O)CCC2CCCN(Cc3cc(Cl)ccc3O)C2)c1 (centres undefined) -2.03, CCOC(=O)C1(Cc2ccccc2C)CCCN(Cc2ccc(NC(C)=O)cc2)C1 (centres undefined) 12.3, CCn1c(NCc2c[nH]c3ccccc23)nc2ccccc21 -0.64, O=C(c1ccc2c(c1)OCO2)C1CCCN(Cc2ccccc2OC(F)F)C1 (centres undefined) -1.56, CC(C)(C)c1cc2cccnc2n1Cc1ccccc1 1.37, Cc1cccc(C)c1-n1cccc1/C=C1\SC(=S)N(c2cccc(C(=O)O)c2)C1=O 0.15, COc1ccc2nc(NCc3ccccc3)[nH]c2c1 3.12, Cc1ccc(C(=O)NC(=S)Nc2c(C)ccc3nsnc23)cc1 -1.61, Cc1ccccc1N1CC(O)(c2cccs2)[N+]2=C1CCCC2 (centres undefined) 9.22
